# Screening data (PubChem)
# CYP2C19 inh: human CYP2C19 inhibition; P33261; CYP2C19 Supersomes, luciferin-H EGE luminescence, 30 min; inhibition, % at 5 µM; 96,000 compounds, 21% hits;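 active means CYP2C19 inhibition above a set limit at 5 µM in the primary screen, cut at about 50% in these data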;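 further: plate controls were negative control wells for no effect and 2.5 mM tranylcypromine positive control for full effect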
# Target sequence (P33261 whole entry, looked up): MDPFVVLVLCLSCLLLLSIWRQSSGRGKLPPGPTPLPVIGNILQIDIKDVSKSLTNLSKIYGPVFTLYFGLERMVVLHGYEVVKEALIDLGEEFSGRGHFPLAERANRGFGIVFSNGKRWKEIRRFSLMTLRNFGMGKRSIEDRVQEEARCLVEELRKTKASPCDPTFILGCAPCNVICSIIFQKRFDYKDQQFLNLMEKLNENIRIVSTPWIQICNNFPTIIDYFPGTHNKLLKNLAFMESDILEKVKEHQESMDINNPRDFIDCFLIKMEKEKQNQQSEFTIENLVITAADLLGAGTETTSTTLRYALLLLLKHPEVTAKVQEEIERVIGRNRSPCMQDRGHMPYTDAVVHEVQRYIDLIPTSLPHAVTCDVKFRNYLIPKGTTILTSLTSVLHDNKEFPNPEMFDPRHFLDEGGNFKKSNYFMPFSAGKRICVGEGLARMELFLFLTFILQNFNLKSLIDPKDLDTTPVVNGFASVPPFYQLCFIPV
# CYP2C19 activ: increases human CYP2C19 enzyme activity | P33261 | recombinant CYP2C19, luciferin-H EGE luminescence; active compounds read high; 0 = fully inhibited enzyme, 1 = untreated enzyme | activation factor at 5 µM | 96,000 tested, under 10 active | AID 1025;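 active means activation factor of at least 2 at 5 µM in the primary screen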;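 further: 0 = wells with 2.5 mM tranylcypromine and 1 = vehicle-only wells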
# CYP2C9 act: CYP2C9 (human) activation; AID 1024; recombinant CYP2C9, luciferin-H conversion, luminescence; active compounds read high; factor 1 = untreated enzyme, 0 = blocked; P11712; activation factor at 5 µM; 96,000 compounds, 1.4% hits;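 active means activation factor of 2 or more for CYP2C9 at a 5 µM dose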;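 further: 0 = sulfaphenazole-blocked wells and 1 = vehicle-only wells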
# Pyk2 oligo antag: Pyk2 (human) oligomerization antagonism | Q14289 | Q293 cells, Pyk2 FERM NanoBiT luminescence; active compounds read low | 99,000 compounds, 0.83% hits | z-score (the deposit names both 25 µM and 10 µM);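 active means Z-score of -3 or lower, scaled per plate to the spread of control and sample wells; inactive means z-score above -3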;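 further: negative z-score means lost luminescence so less FERM oligomerization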
# CYP2C9 inhib: inhibitors of human CYP2C9 | inhibition, % at 5 µM | 96,000 compounds, 20% hits | P11712 | CYP2C9 Supersomes, luciferin-H conversion, luminescence;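 active means blocking of liver enzyme CYP2C9 beyond about 50% at 5 µM, limit read from the data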
# The depositor's hits bear a star; x = no result shown. The list is not random: actives were taken first. Their share in the collection is about 28%.
SMILES,CYP2C19 inh,CYP2C19 activ,CYP2C9 act,Pyk2 oligo antag,CYP2C9 inhib
O=C(O)Cn1ncc2c1-c1ccoc1CC2,-19,1.2,1.1,x,-6
O=C(CSc1nnc(Cc2ccccc2)o1)Nc1ccc2c(c1)OCO2,60*,0.4,0.1,1.6,94*
C=CCn1c(=N)n(CC(=O)OCC)c2ccccc21,4,1,1,0.36,5
CCN(CC)C(=O)CSC1=C(C#N)C(c2cccs2)C=C(C)N1 (stereo not drawn),60*,0.4,0.9,-2.5,14
CC(C)OCCCNCc1cccs1,-11,1.1,1.1,0.31,-12
CCOc1ccc(/C=C2/C(=O)N(c3ccc(OC)cc3)C(=S)N2CC(=O)OC)cc1OCC,x,x,x,-2.8,x
CC1CCN(CCCn2c(=S)[nH]c3ccccc3c2=O)CC1,4,1,1.1,-0.17,-13
COc1ccc(OC)c(C2=Nn3c(nnc3-c3cc(OC)c(OC)c(OC)c3)SC2)c1,60*,0.4,0.1,-3.1*,88*
CO/N=C/NC(=O)c1c(OC)ccnc1Oc1ccc(F)cc1,4,1,1,0.39,-1
Fc1ccccc1NC(=S)NNc1ncc(C(F)(F)F)cc1Cl,55*,0.4,0.1,0.1,87*
CCN(C(=O)c1cc(Cl)ccc1OC)C1CCCCC1,95*,0.1,0,-0.16,96*
COC(=O)C1CSC(C(=O)OC)N1C(=O)Nc1ccc(Cl)cc1 (stereo not drawn),69*,0.3,0.9,-0.74,12
CO/N=C/NC(=O)N1OC[C@@H]2COc3ccc4ccccc4c3[C@@H]21,57*,0.4,0.9,0.48,9
Cc1ccc(CNC(=O)c2cc3c(-c4ccc(Cl)cc4)nn(C)c3s2)o1,14,0.9,0.4,x,63*
CCOC(=O)C(NC(=O)c1ccccc1)(N1CCCC1=O)C(F)(F)F (stereo not drawn),53*,0.5,0.8,-0.44,17
COc1ccc(C2CC(=O)c3cnc(NC(=O)c4cc(OC)cc(OC)c4)nc3C2)cc1 (stereo not drawn),83*,0.2,0.3,-1,69*
COc1ccc(OCC(=O)NNc2c3ccccc3nc3ccccc23)cc1,0,1,2.3*,-0.5,-134
O=C(Nc1ccc(S(=O)(=O)Nc2ncccn2)cc1)c1ccco1,-6,1.1,1,-0.05,2
C/C(CC1(O)C(=O)N(Cc2ccccc2)c2ccccc21)=N\O (stereo not drawn),50*,0.5,0.9,0.45,8
CCCC(=O)NCCCc1nc2ccccc2n1C,22,0.8,1.1,x,-11
Cc1ccc(-c2csc3nnc(SCC(=O)Nc4cccc(C)n4)n23)cc1,57*,0.4,0.5,-0.6,53*
CCCCCn1c(N2CCC(C(N)=O)CC2)nc2c1c(=O)[nH]c(=O)n2C,-8,1.1,0.7,1,32
CCc1ccccc1NC(=O)Cn1nc(C(F)(F)F)cc1C1CC1,83*,0.2,0.9,-0.43,5
CCCCC(=O)Nc1ccc(C(=O)NNC(=O)CCCOc2ccc(Cl)cc2Cl)cc1,x,x,x,2,x
Cc1cc(C)n(-c2cc(N3CCN(C(=O)c4ccc(C(C)(C)C)cc4)CC3)ccc2[N+](=O)[O-])n1,20,0.8,0.5,-1.2,49
SMILES,CYP2C19 inh,CYP2C19 activ,CYP2C9 act,Pyk2 oligo antag,CYP2C9 inhib
CCC(CC)NC(=O)c1cc(OC)c(OC)cc1[N+](=O)[O-],-8,1.1,0.9,1,7
Fc1ccc(OCc2nn3cnnc3s2)cc1,79*,0.2,1,0.44,0
O=C(CSc1nnc(CNC(=O)c2ccco2)o1)NC1CCCC1,-19,1.2,1.2,-1,-17
Cc1nnc(SCC(=O)NC2CCCCC2)n(N)c1=O,-19,1.2,1,-0.22,-4
CCOC(=O)CSc1ccc(-c2nc3ccccc3[nH]2)cn1,30,0.7,0.8,0.28,17
COc1ccc(-c2[nH]ncc2-c2ccc(Cl)cc2)c(O)c1,75*,0.3,0.6,-0.46,43
CCCCCCN1C=CC(=C/C=C(\C#N)C(=O)OCC)C=C1,28,0.7,0.4,-1.7,60*
Cc1c(NC(=O)c2nn(C)c(=O)c3ccccc23)c(=O)n(-c2ccccc2)n1C,x,x,x,0.05,x
Cc1nnc(NC(=O)C2CCCCC2)s1,41,0.6,0.9,-0.01,5
COC(=O)c1cn(C(C)C(=O)NCc2ccco2)c2ccccc12 (stereo not drawn),59*,0.4,0.7,-0.89,31
Cc1ccc(-n2c(=O)[nH]c3cc(C(=O)NC4CCN(Cc5ccccc5)CC4)ccc3c2=O)cc1,4,1,1,-0.08,2
CN(C)c1ccc(C(=O)c2ccc(N(C)C)c(N)c2)cc1N,81*,0.2,1.5,-0.5,-51
O=C(CCn1cccc1)NCc1ccc(Cl)cc1,64*,0.4,1,0.49,-4
